Measurements taken from PubChem BioAssay (NCI).
This is part of a sample that, as a whole, favours compounds with a hit. Of some 79,000 tested, about 15% had one in any assay. Unmarked numbers belong to inactive results. Calls of active or inactive are those of the source. Rule as the data show it: active = growth inhibition above about 70%; inactive = the rest.

How the values were obtained:
[1] = NCI Yeast Anticancer Drug Screen. Data for the rad50 strain (AID 155);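 also: 0% = growth of vehicle-only cultures of the same strain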; details: S. cerevisiae rad50 strain growth inhibition; at 50.0 µM; hits give high values
Summary of the method: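 Yeast carrying a defined DNA repair defect were exposed to test compounds, and growth was compared with vehicle-treated controls to give percent inhibition.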

[2] = NCI Yeast Anticancer Drug Screen. Data for the mec2-1 strain (AID 157); details: S. cerevisiae mec2-1 strain, at 50.0 µM, hits give high values
Summary of the method: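 Mutant yeast (mec2-1) grown with compound; growth inhibition relative to vehicle control reported.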

[3] = NCI Yeast Anticancer Drug Screen. Data for the sgs1 mgt1 strain (AID 161);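 also: 0% = growth of cultures given vehicle only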; details: S. cerevisiae sgs1 mgt1 strain, at 50.0 µM, hits give high values
Summary of the method: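 Compounds are added to genetically altered yeast, and growth is compared with cultures given vehicle alone to give percent inhibition.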

[4] = NCI Yeast Anticancer Drug Screen. Data for the cln2 rad14 strain (AID 165);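 also: 0% = growth equal to vehicle treated cultures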; details: S. cerevisiae cln2 rad14 strain, at 50.0 µM, hits give high values
Summary of the method: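 Readout is yeast growth inhibition versus vehicle-treated controls, using a strain with cln2 and rad14 alterations exposed to compound.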

[5] = NCI Yeast Anticancer Drug Screen. Data for the bub3 strain (AID 167); details: S. cerevisiae bub3 mutant strain, at 50.0 µM, hits give high values
Summary of the method: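 Compounds were applied to a genetically altered yeast strain carrying a cell-cycle control defect. Growth inhibition was scored against vehicle-treated controls.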

[6] = NCI Yeast Anticancer Drug Screen. Data for the mlh1 rad18 strain (AID 175); details: S. cerevisiae mlh1 rad18 strain growth inhibition; at 50.0 µM; hits give high values
Summary of the method: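 Genetically defined yeast (DNA repair-deficient) exposed to compounds; growth inhibition determined relative to vehicle.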

Compound: COC(=O)CCSP(=S)(Oc1ccccc1)Oc1ccccc1
- growth inhibition [1]: -0.2%
- growth inhibition [2]: 7.85%
- growth inhibition [3]: 12.3%
- growth inhibition [4]: 4.25%
- growth inhibition [5]: 36.5%
- growth inhibition [6]: 9.1%

Compound: CC1(C)N=C(N)N=C(N)N1c1ccc(CCc2ccc(S(=O)(=O)F)cc2Cl)c(Cl)c1
- growth inhibition [1]: 99.4% (active)
- growth inhibition [2]: 99.7% (active)
- growth inhibition [3]: 99.7% (active)
- growth inhibition [4]: 81.5% (active)
- growth inhibition [5]: 99.2% (active)
- growth inhibition [6]: 99.5% (active)

Compound: COc1ccc(O)c2c(=O)c3c(OC)cc4c(c3oc12)[C@@H]1C=CO[C@@H]1O4
- growth inhibition [1]: 16.6%
- growth inhibition [2]: -29.6%
- growth inhibition [3]: 17.5%
- growth inhibition [4]: -2.9%
- growth inhibition [5]: -9.65%
- growth inhibition [6]: 9.2%

Compound: O=C1/C(=C\c2ccc([N+](=O)[O-])cc2)N2CCC1CC2
- growth inhibition [1]: -8.3%
- growth inhibition [2]: 5.3%
- growth inhibition [3]: -3.65%
- growth inhibition [4]: -0.45%
- growth inhibition [5]: 1.75%
- growth inhibition [6]: 7.05%

Compound: Cc1nnn[n-]1.N.N.N.N.N.[Cl-].[Co+3]
- growth inhibition [1]: 3.15%
- growth inhibition [2]: -6.95%
- growth inhibition [3]: -9.55%
- growth inhibition [4]: 2.4%
- growth inhibition [5]: -0.15%
- growth inhibition [6]: -16.5%

Compound: C[N+](C)(Cc1ccccc1[N+](=O)[O-])c1ccc(N(CCCl)CCCl)cc1
- growth inhibition [1]: -7.8%
- growth inhibition [2]: -8.15%
- growth inhibition [3]: -4.2%
- growth inhibition [4]: -16.7%
- growth inhibition [5]: -22.3%
- growth inhibition [6]: 12.6%

Compound: Cc1ccc2nc(CCl)[nH]c2c1
- growth inhibition [1]: 31.6%
- growth inhibition [2]: -5.65%
- growth inhibition [3]: 34%
- growth inhibition [4]: 18.4%
- growth inhibition [5]: -18.1%
- growth inhibition [6]: 58.7%

Compound: COc1cc(C2(C)CCCCC2)c(OC)cc1C1(C)CCCCC1
- growth inhibition [1]: -8.1%
- growth inhibition [2]: 1.25%
- growth inhibition [3]: 23.4%
- growth inhibition [4]: -69.2%
- growth inhibition [5]: 2.75%
- growth inhibition [6]: 9.15%

Compound: COc1ccc2c3c1OC1C(OC)(OC)C=C[C@@]4(Br)[C@@H](C2)N(CC2CC2)CC[C@]314 (some centres undefined)
- growth inhibition [1]: 34.1%
- growth inhibition [2]: 5.6%
- growth inhibition [3]: -35.1%
- growth inhibition [4]: -8.55%
- growth inhibition [5]: -9.9%
- growth inhibition [6]: -44.6%

Compound: COc1ccc(C(=O)O[C@H]2CC[C@@]3(C)[C@@H]4CC[C@H]5[C@]6(O)C[C@H](O)[C@@]7(O)[C@@H](CN8C[C@@H](C)CC[C@H]8[C@@]7(C)O)[C@]6(O)C[C@@]53OC24O)cc1OC
- growth inhibition [1]: -16.7%
- growth inhibition [2]: -32%
- growth inhibition [3]: -28.9%
- growth inhibition [4]: 6.4%
- growth inhibition [5]: -28.8%
- growth inhibition [6]: -5.15%

Compound: CCCC[S][Sn]([CH2]CCC)([CH2]CCC)[S]CCCC
- growth inhibition [1]: 95.8% (active)
- growth inhibition [2]: 92.3% (active)
- growth inhibition [3]: 94.7% (active)
- growth inhibition [4]: 89.2% (active)
- growth inhibition [5]: 93.2% (active)
- growth inhibition [6]: 95.5% (active)

Compound: C1CC[N-]CC1.CN(C)P(=O)(N(C)C)N(C)C.OO.OO.[O]=[Mo]
- growth inhibition [1]: 11.3%
- growth inhibition [2]: -16%
- growth inhibition [3]: 15.6%
- growth inhibition [4]: 17.4%
- growth inhibition [5]: 11.9%
- growth inhibition [6]: 15.7%

Compound: CC(=O)CC(C)=O.CC(=O)CC(C)=O.[O]=[V]
- growth inhibition [1]: -60.2%
- growth inhibition [2]: -58%
- growth inhibition [3]: -57.8%
- growth inhibition [4]: -153%
- growth inhibition [5]: -54.6%
- growth inhibition [6]: -53.2%

Compound: O=[N+]([O-])c1ccc(OCc2ccc(S(=O)(=O)F)cc2Cl)c(Cl)c1
- growth inhibition [1]: 1.45%
- growth inhibition [2]: -2.95%
- growth inhibition [3]: -3.15%
- growth inhibition [4]: 20.6%
- growth inhibition [5]: -3.55%
- growth inhibition [6]: -3.6%

Compound: COC1OCC(N=[N+]=[N-])C(OC)C1O (centres undefined)
- growth inhibition [1]: 18.8%
- growth inhibition [2]: -12.4%
- growth inhibition [3]: -3.1%
- growth inhibition [4]: -19.2%
- growth inhibition [5]: 5.65%
- growth inhibition [6]: -1.8%

Compound: Cc1cc(C)cc(OP(=O)(Oc2cc(C)cc(C)c2)Oc2cc(C)cc(C)c2)c1
- growth inhibition [1]: -13.3%
- growth inhibition [2]: -24.6%
- growth inhibition [3]: 5.45%
- growth inhibition [4]: -3.65%
- growth inhibition [5]: 1.7%
- growth inhibition [6]: -5.25%

Compound: CC(C)(C#N)O[N+](=O)[O-]
- growth inhibition [1]: 0.1%
- growth inhibition [2]: 7.3%
- growth inhibition [3]: -4.7%
- growth inhibition [4]: -16.8%
- growth inhibition [5]: -0.7%
- growth inhibition [6]: 0.2%

Compound: COc1ccc(C(C)CNCc2ccccc2)cc1 (centres undefined)
- growth inhibition [1]: 0.3%
- growth inhibition [2]: -1.35%
- growth inhibition [3]: 21.1%
- growth inhibition [4]: -10.8%
- growth inhibition [5]: -1.7%
- growth inhibition [6]: -1.45%

Compound: CS/C([S-])=N/N=C\c1ccccn1.CS/C([S-])=N/N=C\c1ccccn1.[Ni+2]
- growth inhibition [1]: 14.7%
- growth inhibition [2]: -6.75%
- growth inhibition [3]: 17.2%
- growth inhibition [4]: -35.4%
- growth inhibition [5]: 2.45%
- growth inhibition [6]: -0.45%

Compound: CCCCCCCCCCCC(=O)[O][Pb]([CH2]CCC)([CH2]CCC)[O]C(=O)CCCCCCCCCCC
- growth inhibition [1]: 23.5%
- growth inhibition [2]: 4.05%
- growth inhibition [3]: 13.2%
- growth inhibition [4]: -3.15%
- growth inhibition [5]: 6.45%
- growth inhibition [6]: 23%

Compound: CCCCCCCCCCCCCCCC[As](CCCCCCCCCCCCCCCC)SC1OC(COC(C)=O)C(OC(C)=O)C(OC(C)=O)C1OC(C)=O (centres undefined)
- growth inhibition [1]: 6.55%
- growth inhibition [2]: 3.55%
- growth inhibition [3]: 19.9%
- growth inhibition [4]: -4.7%
- growth inhibition [5]: 1.5%
- growth inhibition [6]: 3.55%

Compound: CN(C)C(=O)Sc1cc(Cl)c(S(=O)(=O)F)cc1Cl
- growth inhibition [1]: 9.45%
- growth inhibition [2]: 6.8%
- growth inhibition [3]: 10.7%
- growth inhibition [4]: 8.9%
- growth inhibition [5]: 3.35%
- growth inhibition [6]: 14.9%

Compound: [O-][n+]1c2ccccc2nc2ccccc21
- growth inhibition [1]: 62.1%
- growth inhibition [2]: 34%
- growth inhibition [3]: 26.9%
- growth inhibition [4]: -9.55%
- growth inhibition [5]: 41.2%
- growth inhibition [6]: 55.7%

Compound: N=Cc1c(O)[nH]c(=O)[nH]c1=O
- growth inhibition [1]: 1.4%
- growth inhibition [2]: 8.75%
- growth inhibition [3]: 3.45%
- growth inhibition [4]: -10.4%
- growth inhibition [5]: 0.65%
- growth inhibition [6]: -0.8%

Compound: COc1ccc(CC(N)c2ccc(OC)cc2)cc1 (centres undefined)
- growth inhibition [1]: -50%
- growth inhibition [2]: 0.8%
- growth inhibition [3]: -40%
- growth inhibition [4]: -24.8%
- growth inhibition [5]: -11.3%
- growth inhibition [6]: -2.4%

Compound: O=c1c(O)c(-c2ccccc2)oc2ccccc12
- growth inhibition [1]: 12.6%
- growth inhibition [2]: 14.8%
- growth inhibition [3]: 35.5%
- growth inhibition [4]: 15.6%
- growth inhibition [5]: 42.5%
- growth inhibition [6]: 34.8%

Compound: N#CC(C#N)=Cc1ccc(F)cc1
- growth inhibition [1]: -6.85%
- growth inhibition [2]: 5%
- growth inhibition [3]: -18.7%
- growth inhibition [4]: -15.7%
- growth inhibition [5]: 16.1%
- growth inhibition [6]: -15.5%

Compound: O=C(c1ccccc1)c1c(CC(O)c2ccccc2)n(C(=O)c2ccccc2)c2ccccc12 (centres undefined)
- growth inhibition [1]: 10.6%
- growth inhibition [2]: -20.1%
- growth inhibition [3]: -14.3%
- growth inhibition [4]: -67.2%
- growth inhibition [5]: -22.9%
- growth inhibition [6]: -13.9%

Compound: CSCCC(NC(=O)C(Cc1ccccc1)NC(=O)CNC(=O)CNC(=O)C(N)Cc1ccc(O)cc1)C(=O)O (centres undefined)
- growth inhibition [1]: 12.4%
- growth inhibition [2]: 2.2%
- growth inhibition [3]: -6.45%
- growth inhibition [4]: 26.2%
- growth inhibition [5]: 14.4%
- growth inhibition [6]: 16.2%

Compound: COc1ccccc1-n1c(C)nc2ccccc2c1=O
- growth inhibition [1]: -5%
- growth inhibition [2]: -19.6%
- growth inhibition [3]: 6.2%
- growth inhibition [4]: 2.8%
- growth inhibition [5]: 19.7%
- growth inhibition [6]: 4.8%

Compound: CCOP(=O)(OCC)Oc1ccc(S(C)=O)cc1 (centres undefined)
- growth inhibition [1]: -1.95%
- growth inhibition [2]: -14.8%
- growth inhibition [3]: -1%
- growth inhibition [4]: -10.2%
- growth inhibition [5]: 8.75%
- growth inhibition [6]: -0.25%

Compound: O=C1C(F)=C(F)C(=O)C(F)=C1F
- growth inhibition [1]: 16.2%
- growth inhibition [2]: -4.75%
- growth inhibition [3]: 8.35%
- growth inhibition [4]: -2.85%
- growth inhibition [5]: 21.5%
- growth inhibition [6]: -1.7%

Compound: O=C1NCC2C3CCC(O3)C12 (centres undefined)
- growth inhibition [1]: -6.3%
- growth inhibition [2]: -16.1%
- growth inhibition [3]: 7.95%
- growth inhibition [4]: -10.2%
- growth inhibition [5]: -17.4%
- growth inhibition [6]: -12.1%

Compound: CC([NH-])C(=O)O.[Cl][Pt][Cl] (centres undefined)
- growth inhibition [1]: -25.6%
- growth inhibition [2]: -9.6%
- growth inhibition [3]: -24.9%
- growth inhibition [4]: 7.55%
- growth inhibition [5]: -10.6%
- growth inhibition [6]: -9.55%

Compound: CCCC[As](=O)(O)CC(C)C
- growth inhibition [1]: -3.2%
- growth inhibition [2]: -1.75%
- growth inhibition [3]: -7.4%
- growth inhibition [4]: 4.9%
- growth inhibition [5]: -14.2%
- growth inhibition [6]: 1.2%

Compound: CN1CN(c2ccccc2)C2(CCN(CCC3COc4ccccc4O3)CC2)C1=O (centres undefined)
- growth inhibition [1]: -15.4%
- growth inhibition [2]: -10.3%
- growth inhibition [3]: -10.1%
- growth inhibition [4]: -1.4%
- growth inhibition [5]: -4.45%
- growth inhibition [6]: -1.35%

Compound: COC1OOC(OC)c2ccccc2-c2ccccc21 (centres undefined)
- growth inhibition [1]: -15.3%
- growth inhibition [2]: -9.7%
- growth inhibition [3]: 4.1%
- growth inhibition [4]: -14.1%
- growth inhibition [5]: 15.5%
- growth inhibition [6]: 4.15%

Compound: CCN(CC)CCO
- growth inhibition [1]: -4.1%
- growth inhibition [2]: -4.9%
- growth inhibition [3]: -9.6%
- growth inhibition [4]: 7.05%
- growth inhibition [5]: 15.2%
- growth inhibition [6]: -23.6%

Compound: CN1CCNCC1
- growth inhibition [1]: 11.1%
- growth inhibition [2]: -6.55%
- growth inhibition [3]: -10.5%
- growth inhibition [4]: -18.4%
- growth inhibition [5]: 11.5%
- growth inhibition [6]: 5.75%
